Data published in PubChem BioAssay AID1490 (National Center for Advancing Translational Sciences (NCATS), 2009).
Among all 310,000 compounds or so, about 11,000 (3.5%) were called active. Not shown: some 4% with an inconclusive outcome. This is one part of a sample in which actives are shown more often than they occur. The call rests on the fitted dose curve; in most records, active means well fitted inhibition curve with a large enough effect; inconclusive means small, poorly fitted or top-dose-only effect, or another doubt; inactive means no such curve, though single readings can be large or run the other way.

Molecular target: 4'-phosphopantetheinyl transferase ffp (Bacillus subtilis) (UniProt Q9F4F7)
Experiment: qHTS Assay for Inhibitors of Bacillus subtilis Sfp phosphopantetheinyl transferase (PPTase);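 further: the enzyme is Sfp with the accession as filed and its product quenches rhodamine fluorescence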;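 on Largest response in the series, negative = inhibition: 0% = enzyme reaction without inhibitor and -100% = no enzyme wells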
Conditions: Biochemical Sfp PPTase activity
Outline: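 Fluorescence-quenching assay with 15 nM Sfp, 5 uM rhodamine-CoA and 12.5 uM BHQ-2-labelled ybbR peptide in pH 7.6 Hepes/MgCl2 buffer. Enzyme was pre-incubated with compound for 15 min at room temperature. Rate was taken from the 30-min fluorescence change (525/598 nm).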
Potency means the concentration at half of the fitted maximal effect.

Largest response in the series, negative = inhibition, inactive:
CC1CN(CCOc2ccccc2[N+](=O)[O-])CC(C)O1 (stereo unspecified) -26.3%, COC(=O)c1ccccc1SC1CC(=O)N(c2cccc(C)c2)C1=O (stereo unspecified) -19.3%, COc1ccc(/C=N/NC(=O)c2cccc(C(F)(F)F)c2)cc1 -22%, O=C(CCn1nnnc1CN1CCOCC1)N1CCC(c2ccccc2Cl)C1 (stereo unspecified) 10.9%, CCOc1ccc2nc(SC(CC)C(=O)Nc3cc(C)on3)sc2c1 (stereo unspecified) 9.59%, Cc1cc(S(=O)(=O)NC2CCCC2)ccc1-n1cnnn1 16.3%, COc1ccc(NC(=S)N2CCCC(CO)C2)c(OC)c1 (stereo unspecified) -15.1%, CCc1ccc2[nH]c(=O)c(Cc3ccccc3)c(O)c2c1 0.106%, O=C(c1cccnc1)N1CCN(S(=O)(=O)c2cccs2)CC1 2.77%, Cc1noc(C)c1CCC(=O)N1CCCC(CO)(Cc2ccccc2)C1 (stereo unspecified) -6.98%, CC(CC(=O)N1CCN(c2ccccc2)CC1)c1ccccc1 (stereo unspecified) 3.18%, COc1ccc(-c2onc3ccc(C(C)=O)cc23)cc1 15.7%, CCOC(=O)CSC1=C(C#N)C(c2sccc2C)CC(=O)N1 (stereo unspecified) 10.2%, CCC(C)[C@H](NC(=O)N1c2ccccc2NC(=O)[C@@H]1C(C)C)C(=O)N[C@@H](Cc1ccccc1)C(=O)O (stereo partly specified) 13.4%, O=C(CN1C(=O)COc2ccc(Cl)cc21)Nc1ccc(N2CCOCC2)cc1 9.73%, COC(=O)c1ccc2ccccc2c1OC1OC(CO)C(O)C(O)C1NC(C)=O (stereo unspecified) 4.77%, CC(CN1CCOCC1)OC(=O)c1ccc(C(C)(C)C)cc1 (stereo unspecified) -0.906%, CCCCn1c(N)c(N(CC)C(=O)c2ccccc2C(F)(F)F)c(=O)[nH]c1=O 6.91%, COc1cc(OC)cc(C(=O)NCCCn2ccnc2)c1 5.91%, COc1ccc(OC)c(C(c2nnnn2C(C)(C)C)N2CCc3ccccc3C2)c1 (stereo unspecified) 6.02%, CC(NC(=O)Nc1cccc([N+](=O)[O-])c1)c1ccc2c(c1)OCO2 (stereo unspecified) -3.6%, O=C1/C(=C/c2ccc3c(c2)OCO3)Oc2cc(OCC(=O)N3CC(O)C[C@H]3C(=O)O)ccc21 (stereo partly specified) 2.62%, COc1cc(CN2CCCN(C)CC2)c([N+](=O)[O-])cc1OC 5.29%, CC1CC(=O)N(CC(=O)Nc2cccc(Cl)c2)c2ccccc2S1(=O)=O (stereo unspecified) 12.1%, COc1ccc(Cl)cc1S(=O)(=O)N1CCN(CC(=O)C(C)(C)C)CC1 7.95%, O=C(O)C1CC=CCC1C(=O)Nc1ccccc1C(=O)N1CCN(c2ccccc2)CC1 (stereo unspecified) 22.9%, NS(=O)(=O)c1ccc(CNC(=O)c2cccc(Oc3ccccc3)c2)cc1 5.75%, CCc1ccc(OCC(O)CN2CCN(CCO)CC2)cc1 (stereo unspecified) 5.76%, CC(=O)Oc1cccc(C(=O)Nc2ccccc2NC(=O)c2cccc(OC(C)=O)c2)c1 11.7%, CCOC(=O)C1=C(C(=O)OCC)C(C(=O)OCC)N(S(=O)(=O)C(F)(F)F)c2ccccc21 (stereo unspecified) 6.6%, COc1ccc2c(c1)O[C@@H](c1ccc3c(c1)OCO3)[C@H](OC(=O)NCCc1ccc(OC)c(OC)c1)C2=O 6.18%, CC(C)(C)c1cc[n+](-c2[nH]c(=O)sc2/C=N/N=C(\[O-])c2ccccc2)cc1 -4.09%, COc1ccc(N2CCN(C(=O)c3cn(C)c4ccc(S(=O)(=O)N5CCOCC5)cc4c3=O)CC2)cc1 1.25%, CN(C)c1nc(Nc2ccc(Cl)c(Cl)c2)nc(N(C)C)n1 3.3%, Cn1c2ccccc2c(=O)c2c(O)cccc21 1.81%, CCOC(=O)CC1(NC(=O)c2cc(COc3cncc(Cl)c3)on2)CCCCC1 -1.1%, COC(=O)c1c(NC(=O)c2ccc(S(=O)(=O)N3CCOCC3)cc2)sc2c1CCN(C(C)C)C2 6.28%, C=C1C(=CC=C2CCC[C@@]3(C)[C@@H]2CC[C@H]3[C@H](C)CCCC(C)C)C[C@@H](O)C[C@@H]1O 3.54%, CC(C(=O)NC1CCCCC1)N1C(=O)c2cccc3cccc1c23 (stereo unspecified) 4.03%, CC(C)C(=O)N1CC(=O)Nc2ccc(F)cc2C1c1ccc(F)cc1 (stereo unspecified) 17.9%, Cc1cccc(C(=O)Nc2ccc(C(=O)N/N=C/c3cccc(C)n3)cc2)c1 -3.6%, COc1ccc(Nc2nc(-c3cccnc3)nc3ccccc23)cn1 5.49%, CC(C)C[C@@H](COc1ccccc1)N1CCN(CC(C)C)CCC1=O 3.76%, CCc1ccc(NC(=O)Cn2nnc(C(=O)NCc3ccc(OC)cc3)c2N)cc1 4.14%, O=C(Nc1ccc(N2CCOCC2)c(Cl)c1)c1ccc(S(=O)(=O)N2CCOCC2)cc1 10.6%, COc1cc(/C=C(/NC(=O)c2ccc(Cl)cc2Cl)C(=O)O)cc(OC)c1OC 1.15%, CN1CCN(CCCCOc2cccc3ccccc23)CC1 4.87%, Cc1ccc(C2CC(=O)NC(SCC(=O)OCc3ccccc3)=C2C#N)o1 (stereo unspecified) -27.5%, CC1=C(C(=O)Nc2ccccc2)C(c2ccco2)C(C#N)=C(SCC(N)=O)N1 (stereo unspecified) -0.0015%, O=C(Nc1ccccc1)O/N=C1\CCCCC1c1ccc([N+](=O)[O-])cc1[N+](=O)[O-] (stereo unspecified) -6.23%, O=C(NCc1ccc(Cl)cc1)c1cc(=O)nc2sc(-c3ccccc3)nn12 1.8%, Cc1ccnc(SCC(N)=O)n1 7.56%, CCOc1ccccc1NC(=S)NC(=O)CCc1ccccc1 -1.83%, COc1ccc(C2/C(=C(/O)c3ccc4c(c3)CC(C)O4)C(=O)C(=O)N2Cc2ccncc2)cc1 (stereo unspecified) -0.196%, CCN1CCN(c2ccc(S(=O)(=O)N3CCCCC3)cc2NC(=O)Cc2c(Cl)cccc2Cl)CC1 -8.91%, O=C(Nc1ccccc1N1CCOCC1)c1ccc(OCc2cscn2)cc1 -1.59%, COc1ccc(N2C(=O)C3CCCN3C2c2cccs2)cc1 (stereo unspecified) -3.66%, Cc1ccc(CNC(=O)Cn2cnc(S(=O)(=O)N3CCCCC3)c2)o1 14.3%, CCn1c(CNC(=O)c2cc(OC)c(OC)c(OC)c2)cc2cc(C)ccc21 -13.9%, COC(=O)c1ccccc1NC(=S)NC(=O)c1ccccc1F 10.1%, CC1CN(C(=S)Nc2ccccc2F)CC(C)O1 (stereo unspecified) -11.5%, N#Cc1ccsc1NC(=O)CN1CCN(S(=O)(=O)c2cc(Cl)ccc2Cl)CC1 -21.5%, CNC(=O)c1sc(NCc2ccccc2OC)nc1C -19.7%, CC(NC(=O)COc1ccc(-c2ccccc2)cc1)C1CCCO1 (stereo unspecified) -4.17%, O=S(=O)(NCc1ccccc1)c1ccc(S(=O)(=O)N2CCCC2)cc1 -13.6%, CCc1ccccc1N(CC(=O)NCC1CCCO1)C(=O)CCC(=O)Nc1nccs1 (stereo unspecified) 11.3%, Cc1nn(-c2ccccc2)c(Cl)c1/C=N/NC(=O)c1nn(C)cc1[N+](=O)[O-] -3.09%, Cc1ccc(OCCCn2c(=O)oc3ccccc32)cc1 -10.3%, C/C(=N\Nc1ccc(S(N)(=O)=O)cc1[N+](=O)[O-])c1cccs1 0.687%, N#CCc1ccc(NC(=O)c2ccccc2C(=O)Nc2ccc(CC#N)cc2)cc1 5.96%, COc1ccc(S(=O)(=O)NCC(=O)NCc2cc(=O)n(C)c(=O)n2C)cc1F 14.7%, Cc1[nH]c2ccc(C(=O)N3CCN(C)CC3)cc2c1C 9.64%

Potency, active:
COc1cc(NC(=S)N2CCCC(C)C2)cc(OC)c1OC (stereo unspecified) 20 µM, CCN(CC)S(=O)(=O)c1cccc(-c2n[nH]c(=S)n2/N=C/c2ccc(C(=O)OC)cc2)c1 50.1 µM, Cc1[nH][nH]c(=O)c1C(c1ccc(-c2ccc(Cl)cc2)o1)c1c(C)[nH][nH]c1=O 39.8 µM, CCc1ccc2c(c1)C1(NN=C(c3ccccc3)S1)C(=O)N2 (stereo unspecified) 8.91 µM, O=C(CN1C(=O)COc2ccccc21)Nc1ccc(F)cc1 50.1 µM, COc1ccc(-n2c(=S)[nH]c3sc4c(c3c2=O)CCc2ccccc2-4)cc1 17.8 µM, O=[N+]([O-])c1cccc(/C([O-])=C(/C(=S)Nc2ccccc2F)[n+]2ccccc2)c1 17.8 µM, CNC(=O)C(=O)N/N=C/c1ccccn1 79.4 µM, O=C(O)c1n[nH]nc1-c1ccccc1 70.8 µM, O=[N+]([O-])/C=C/c1ccc2c(ccn2Cc2ccccc2)c1 25.1 µM, OC(CNCC1CCCO1)Cn1c2ccc(Br)cc2c2cc(Br)ccc21 (stereo unspecified) 22.4 µM, Cc1ccc(NS(=O)(=O)c2ccc(N/N=C/c3ccccc3OCC(=O)O)c([N+](=O)[O-])c2)c(C)c1 79.4 µM, CC(Sc1sc(=S)sc1SC(C)C(=O)O)C(=O)O (stereo unspecified) 79.4 µM, CN(C)CCCN(C(=O)c1ccc(S(=O)(=O)N2CCCCCC2)cc1)c1nc2ccc(Br)cc2s1 50.1 µM, O=C(CN1CCN(c2ccc(O)cc2)CC1)Nc1ccc(-c2ccccc2)cc1 44.7 µM, C=C(C)CNC(=S)N/N=C/c1ccccc1OCC(=O)O 12.6 µM, CCC(c1nnnn1Cc1ccco1)N(CCc1ccccc1)Cc1cc2cccc(C)c2[nH]c1=O (stereo unspecified) 25.1 µM, Cc1ccc(C2NC(C(=O)O)CS2)cc1 (stereo unspecified) 70.8 µM, COc1ccc(OCc2nnc3n2N=C(c2ccccc2)C(CC(=O)O)S3)cc1 (stereo unspecified) 4.47 µM
